TNF necrop inh: inhibitors of TNF-alpha triggered necroptosis, primary screen, cell-based, Jurkat FADD-/-, single concentration | Jurkat FADD-/- TNF necroptosis rescue, ATP luminescence, 24 h; 0 = TNF only, 100 = no-TNF cells | activation (protection from cell death), % at 10 µM | 220,000 compounds, 0.068% hits | AID 463075, 2010;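 active = activation, meaning protection from cell death, of at least 50% relative to plate controls; inactive = activation below 50%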;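 note: necroptosis triggered by 40 ng/mL TNF-alpha added together with compound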
Mcl1 Noxa PPI: Mcl-1/Noxa binding inhibitors, primary screen, biochemical, TR-FRET, 1536-well. inhibition, % at 21.7 µM. Induced myeloid leukemia cell differentiation protein Mcl-1 (Homo sapiens), Q07820. AID 1022, 2008. TR-FRET Mcl-1/Noxa peptide binding, 2 h. 220,000 compounds, 1.5% hits;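 active = compounds that cut the protein-peptide binding signal by more than 50% relative to plate controls in a single-dose test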;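 note: His-tagged Mcl-1 with rhodamine Noxa BH3 peptide and terbium anti-His antibody; 0% = Mcl-1 plus Noxa peptide wells and 100% = peptide-only wells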
Target sequence (Q07820 whole entry, looked up): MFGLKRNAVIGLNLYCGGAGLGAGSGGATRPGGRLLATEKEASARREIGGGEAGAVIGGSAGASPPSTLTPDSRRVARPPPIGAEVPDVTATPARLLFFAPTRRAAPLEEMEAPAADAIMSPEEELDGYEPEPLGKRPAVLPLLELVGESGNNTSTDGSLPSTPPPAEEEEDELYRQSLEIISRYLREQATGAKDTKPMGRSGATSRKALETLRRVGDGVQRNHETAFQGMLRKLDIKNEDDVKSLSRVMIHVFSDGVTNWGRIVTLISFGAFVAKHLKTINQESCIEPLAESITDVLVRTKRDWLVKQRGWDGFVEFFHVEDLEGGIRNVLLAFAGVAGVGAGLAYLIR
L929 necroptosis: inhibitors of zVAD-triggered necroptosis, primary screen, L929 cells. L929 zVAD necroptosis rescue, ATP luminescence, 24 h; with zVAD 60 µM. 220,000 compounds, 0.38% hits. viability rescue, % at 10 µM;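 active = activation, scaled between plate controls, above about 75%, limit read from the data; inactive = activation under that limit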;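 note: 0% = zVAD with DMSO and 100% = DMSO alone without zVAD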
MCL1-BIM inh: inhibitors of MCL1 binding to BIM-BH3, primary screen, biochemical, fluorescence polarization. GST-MCL1 / FITC-Bim-BH3 fluorescence polarization. inhibition, % at 10.9 µM. Induced myeloid leukemia cell differentiation protein Mcl-1 (Homo sapiens), Q07820. 320,000 compounds, 0.68% hits;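 active = inhibition above the mean inhibition of all tested compounds plus 3 SD, set per campaign, cut at about 40% in these data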;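 note: 0% = DMSO wells and 100% = unlabeled Bim-BH3 peptide control; higher means more loss of mP so more displacement of Bim peptide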
Mcl1-Bid inh: Mcl-1/Bid binding inhibitors, primary screen, biochemical, TR-FRET, 1536-well | Induced myeloid leukemia cell differentiation protein Mcl-1 (Homo sapiens), Q07820 | TR-FRET Mcl-1/Bid-Dy647 peptide binding | inhibition, % at 21.7 µM | 220,000 compounds, 0.97% hits | AID 1021, 2008;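 active = compounds that cut the binding signal by more than half at the single screening dose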;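 note: His-tagged Mcl-1 with europium anti-His antibody binding Bid BH3 peptide; 0% = Mcl-1 plus peptide wells and 100% = peptide-only wells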
Mcl-1 Bim block: inhibitors of Bim peptide binding to Mcl-1, primary screen, biochemical, bead-based flow cytometry, multiplex; Induced myeloid leukemia cell differentiation protein Mcl-1 (Homo sapiens), Q07820; Bim peptide-Mcl-1 binding; inhibition, % at 10 µM; 190,000 compounds, 0.1% hits; AID 1009, 2008; in the data active = inhibition above about 40%;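 note: 0% = no compound tracer wells and 100% = peptide blocker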
BCLXL inh confirm: Bcl-xL inhibitors blocking Bim BH3 binding, confirmation, counter-screen for MCL1 inhibitor project, biochemical, fluorescence polarization; shares compounds with MCL1-BIM inh; GST-Bcl-xL / FITC-Bim BH3 peptide FP binding; inhibition, % at 10.9 µM; 1,700 compounds, 54% hits; AID 2166, 2009;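 active = inhibition above a cutoff equal to the mean inhibition of all tested compounds plus 3 SD, cut at about 30% in these data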;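 note: 0% = DMSO wells and 100% = unlabeled Bim BH3 control peptide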
Target sequence (Q07817 whole entry, looked up): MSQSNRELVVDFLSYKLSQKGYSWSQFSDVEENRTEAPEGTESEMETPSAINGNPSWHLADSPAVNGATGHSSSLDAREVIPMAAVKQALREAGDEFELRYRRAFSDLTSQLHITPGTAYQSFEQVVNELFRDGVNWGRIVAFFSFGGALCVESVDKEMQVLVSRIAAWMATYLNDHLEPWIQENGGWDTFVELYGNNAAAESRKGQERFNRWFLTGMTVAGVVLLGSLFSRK
MCL1 inh confirm: inhibitors of MCL1 binding to BIM-BH3, confirmation, biochemical, fluorescence polarization, triplicate. shares compounds with MCL1-BIM inh. GST-MCL1 / FITC-Bim-BH3 fluorescence polarization. inhibition, % at 10.9 µM. 1,700 compounds, 61% hits. AID 2168, 2009;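 active = inhibition above the average of all tested compounds plus 3 SD, cut at about 40% in these data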;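 note: 0% = DMSO wells and 100% = unlabeled Bim-BH3 control peptide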
Starred values were filed as active, the others as inactive; nt = not tested or not shown; + = active, no number. Most compounds without a hit are left out; they make up all but 2.4% or so of the library.

SMILES	TNF necrop inh	Mcl1 Noxa PPI	L929 necroptosis	MCL1-BIM inh	Mcl1-Bid inh	Mcl-1 Bim block	BCLXL inh confirm	MCL1 inh confirm
COc1ccc(Cl)cc1CN1CCN(c2nc(C)cc(C)c2C#N)CC1	1	14	2	85*	-8	-1	57*	82*
O=C(O)C(C(=O)/C=C/c1ccco1)=C1SCCS1	-3	-5	-2	51*	3	-1	23	56*
CCCCSc1ccc(NC(=O)c2cccnc2)cc1	-3	8	0	77*	-8	-3	3	9
CC(=O)c1c(Cl)nc2cccc3c2c1-c1ccccc1C3=O	nt	nt	nt	59*	nt	nt	40*	37
CC(=Nc1ccccc1)C1=C(O)CC(C)(C)CC1=O	0	8	0	-12	-77	0	nt	nt
C#CCOCCOCCOCCNc1nc(N2CCN(C(=O)[C@H](CCCCN)n3cc([C@@H](N)CO)nn3)CC2)nc(N2CCN(C(=O)[C@H](Cc3cc4ccccc4[nH]3)n3cc([C@@H](N)Cc4ccc(O)cc4)nn3)CC2)n1	0	35	0	10	43	-3	nt	nt
Fc1ccccc1-c1ccc(/C=N/Nc2nc3ccccc3[nH]2)o1	-2	-14	1	-23	-111	-2	nt	nt
CC(=O)c1nnn(-c2ccc([N+](=O)[O-])cc2)c1C	0	-13	3	1	-9	-1	nt	nt
O=C(CNCc1ccccc1)Nc1ccc(F)cc1	1	9	-1	43*	16	-5	8	3
O=C1CC(/C=C/c2ccccc2)=Nc2ccccc2N1	3	0	0	0	-11	3	nt	nt
CCCn1c(O)c(N=NC(=O)CNC(=O)c2ccncc2)c2ccccc21	nt	nt	nt	-1	nt	nt	nt	nt
N#CC1=C(N)C(C#N)(C#N)C(c2cccnc2)C2COCC=C12 (stereo not given)	-3	-2	0	28	-38	-2	nt	nt
CN1CC=C2C(C#N)=C(N)C(C#N)(C#N)C(c3cccc(Cl)c3Cl)C2C1 (stereo not given)	-5	9	-1	88*	-15	0	56*	61*
CCC(=O)Nc1ccc(NC(=S)NC(=O)/C=C/c2ccco2)cc1	nt	nt	nt	20	nt	nt	nt	nt
Cc1c(C(=O)NCCCN2CCOCC2)oc2c1C1(CCC2)SCCS1	2	-10	3	15	-16	-1	nt	nt
O=C(NCCNC(=O)c1ccc(Cl)cc1Cl)c1cnccn1	nt	nt	nt	3	nt	nt	nt	nt
COc1cc(SSc2cc(OC)cc([N+](=O)[O-])c2N)c(N)c([N+](=O)[O-])c1	-15	75*	-1	55*	-13	nt	31*	53*
Cc1cc(C)c(C)c(S(=O)(=O)N2CCCCC2C(=O)O)c1C (stereo not given)	-1	-5	1	-2	-19	0	nt	nt
O=C(NCCC1=CCCCC1)C(=O)NCc1ccncc1	1	10	1	68*	-19	2	9	-1
COc1ccc(C2C(C(=O)c3cccs3)=C(O)C(=O)N2c2nnc(C)s2)cc1OC (stereo not given)	-3	-38	0	83*	-4	-4	128*	154*
CC(C)NC(=O)c1ccc2c(c1)N(CC(=O)Nc1ccccc1F)C(=O)C(C)(C)O2	nt	nt	nt	6	nt	nt	nt	nt
Cc1ccc(NC(=O)CN2C(=O)S/C(=C\c3cc(C)n(-c4ccc(C(=O)O)cc4)c3C)C2=O)cc1	1	14	2	-2	-40	-2	nt	nt
CCOc1ccc2nc(SCC(=O)N3c4ccccc4Sc4ccccc43)sc2c1	1	14	2	5	0	-2	nt	nt
COc1ccc(C(C)(C)C)cc1NC(=O)COC(=O)C1=NNC(=O)CC1	nt	nt	nt	3	nt	nt	nt	nt
Nc1ccc(Nc2ccccc2)c(S(=O)(=O)O)c1	-1	41	1	42*	-20	nt	48*	78*
SMILES	TNF necrop inh	Mcl1 Noxa PPI	L929 necroptosis	MCL1-BIM inh	Mcl1-Bid inh	Mcl-1 Bim block	BCLXL inh confirm	MCL1 inh confirm
COc1cc(C(=S)N2CCN(c3ccccc3Cl)CC2)cc(O)c1O	-2	60*	2	58*	-54	-8	34*	71*
CN1Cc2sc(N)c(C#N)c2CC1(C)C	-3	-2	0	59*	-53	1	22	13
C=CCn1c(O)c(N=NC(=O)c2ccccc2NS(=O)(=O)c2cccs2)c2ccccc21	2	16	1	49*	-12	10	79*	120*
CC(=O)C1=C(c2ccccc2)NC(=O)NC1c1ccc(O)c(O)c1 (stereo not given)	0	17	0	81*	-81	1	23	36
CCCS(=O)(=O)c1nc(S(=O)(=O)c2ccc(Cl)cc2)c(N2CCC(O)CC2)s1	nt	nt	nt	9	nt	nt	nt	nt
Cc1nc2ccccc2c(=O)n1/N=C/c1ccc(O)c(O)c1O	nt	nt	nt	69*	nt	nt	26	67*
CCOc1ccccc1N1CN(C2CCCCC2)CNC1=S	-2	26	-1	52*	-20	nt	2	3
CCCCN(C(=O)C1CCCO1)c1c(N)n(CC(C)C)c(=O)[nH]c1=O (stereo not given)	nt	nt	nt	2	nt	nt	nt	nt
Cn1c(=O)c(N)c2c3c(c(Br)ccc31)C(=O)c1ccccc1-2	-4	-5	5	+	12	nt	+	+
Cc1cc(C2(O)C(=O)Nc3ccccc32)ccc1F (stereo not given)	nt	nt	nt	79*	nt	nt	14	24
COc1ccccc1-c1noc(CCCC(=O)NC2CCCCC2)n1	nt	nt	nt	-6	nt	nt	nt	nt
Fc1ccc(C2=CC(c3ccco3)n3ncnc3N2)cc1 (stereo not given)	-1	11	0	181*	-77	-4	11	22
N#CCc1cnc2ccccc2n1	3	3	0	76*	-17	nt	7	2
CC(C)CCN1C(=O)c2cccc3c(N)ccc(c23)C1=O	nt	nt	nt	+	nt	nt	145*	164*
c1csc(C2Nc3cccc4cccc(c34)N2)c1	-12	nt	0	62*	-13	0	25	22
CN(C)c1ccc(C2Nc3cccc4cccc(c34)N2)cc1	nt	nt	nt	-8	nt	nt	nt	nt
CC1OC2(C)OC(=N)C1(C#N)C(C#N)(C#N)C2c1ccccc1 (stereo not given)	0	20	1	87*	-38	-6	11	7

Screens deposited in PubChem BioAssay by several laboratories.
